JMJD2E inh: qHTS Assay for Inhibitors of Human Jumonji Domain Containing 2E (JMJD2E); JMJD2E catalytic domain, FDH-coupled NADH fluorescence (FDH is formaldehyde dehydrogenase); Potency, µM (doses to about 57.1 µM), without a hit: at the highest dose activity change, negative = inhibition, usual class: inhibitors; 1.6% of 230,000 active; AID 2147, 2009; active = well fitted inhibition curve with a large enough effect, not every such curve was filed as active; inconclusive = small, poorly fitted or top-dose-only effect, or another doubt; inactive = no such curve, though single readings can be large or run the other way;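 note: 0% = wells with enzyme and -100% = buffer wells without enzyme; nearly all actives have a fitted effect of over 50% in size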
Target sequence (B2RXH2 1-337 limits assumed): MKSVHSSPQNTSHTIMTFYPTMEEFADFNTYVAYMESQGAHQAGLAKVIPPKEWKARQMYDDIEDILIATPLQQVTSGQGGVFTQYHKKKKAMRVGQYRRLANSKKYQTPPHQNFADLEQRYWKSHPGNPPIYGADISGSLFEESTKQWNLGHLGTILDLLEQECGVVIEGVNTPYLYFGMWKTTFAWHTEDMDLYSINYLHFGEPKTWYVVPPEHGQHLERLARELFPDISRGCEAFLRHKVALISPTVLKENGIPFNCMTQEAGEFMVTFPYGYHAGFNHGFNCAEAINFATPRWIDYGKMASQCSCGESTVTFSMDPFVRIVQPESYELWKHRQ
Tau fluor cs: Counterscreen qHTS for Inhibitors of Tau Fibril Formation, Fluorescence Polarization; AID 1463, 2008; tau K18 P301L Alexa594 fluorescence, heparin fibrillization; 0.93% of 280,000 active; Potency, µM (titrated, usually from 57.7 µM), for the others: at the top dose activity change, negative = decrease; note: nearly all actives have a fitted effect of over 55% in size
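Human K18 P301L tau (15 uM unlabeled plus 0.24 uM Alexa 594-labeled, final) in 100 mM sodium acetate pH 7 was mixed with compound and 20 uM heparin and incubated 6 hr at 37 C.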
Tau ThT inhib: qHTS for Inhibitors of Tau Fibril Formation, Thioflavin T Binding | 2.1% of 270,000 active | Microtubule-associated protein tau (Homo sapiens), P10636 | Potency, µM (series often up to 57.4 µM), for the others: at the top dose activity, negative = inhibition, hits mostly inhibitors | recombinant tau K18 P301L, heparin-induced fibrillization, ThT fluorescence; note: nearly all actives have a fitted effect of over 55% in size
Target sequence (P10636 561-689 P618L limits assumed): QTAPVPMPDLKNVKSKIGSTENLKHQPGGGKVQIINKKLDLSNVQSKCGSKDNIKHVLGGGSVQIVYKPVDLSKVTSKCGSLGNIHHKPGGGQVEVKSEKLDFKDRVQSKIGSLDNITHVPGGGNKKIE
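ThT emission at 510 nm, taken 1 hr after adding 30 uM dye, quantifies aggregates formed when 20 uM heparin acts on human tau K18 P301L for 6 hr at 37 C.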
ALDH1A1 inh: qHTS Assay for Inhibitors of Aldehyde Dehydrogenase 1 (ALDH1A1); Aldehyde dehydrogenase 1A1 (Homo sapiens), P00352; AID 1030, 2008; Potency, µM (doses to about 75.3 µM), inactives show top-dose activity, negative = inhibition, actives largely listed as inhibitors; 7.3% of 220,000 active; Purified ALDH1A1, NADH fluorescence, propionaldehyde substrate; active = well fitted inhibition curve with a large enough effect, not every such curve was filed as active; inconclusive = small, poorly fitted or top-dose-only effect, or another doubt; inactive = no such curve, though single readings can be large or run the other way;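 note: plate controls were no enzyme wells and a reference inhibitor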
HPGD block: qHTS Assay for Inhibitors of HPGD (15-Hydroxyprostaglandin Dehydrogenase). AID 894, 2007. 15-hydroxyprostaglandin dehydrogenase [NAD(+)] (Homo sapiens), P15428. purified HPGD, NADH fluorescence kinetic, PGE2 substrate. Potency, µM, inactives show at the top dose activity change, negative = inhibition, actives largely listed as inhibitors. 4.3% of 150,000 active; active = well fitted inhibition curve with a large enough effect, not every such curve was filed as active; inconclusive = small, poorly fitted or top-dose-only effect, or another doubt; inactive = no such curve, though single readings can be large or run the other way
Target sequence (P15428 whole entry, looked up): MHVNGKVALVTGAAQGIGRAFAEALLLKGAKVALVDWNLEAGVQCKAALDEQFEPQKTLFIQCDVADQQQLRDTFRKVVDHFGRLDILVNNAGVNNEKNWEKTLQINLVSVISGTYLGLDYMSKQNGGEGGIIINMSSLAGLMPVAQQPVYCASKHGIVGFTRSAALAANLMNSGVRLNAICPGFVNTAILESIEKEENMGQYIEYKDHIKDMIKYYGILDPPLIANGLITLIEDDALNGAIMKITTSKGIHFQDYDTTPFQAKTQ
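20 nM HPGD preincubated 15 min at room temperature with compound in 50 mM Tris-HCl pH 8, 0.01% Tween 20. Started with 1 mM NAD+ and 30 uM prostaglandin E2; NADH fluorescence (360/450 nm) read 5 times over 30-s intervals, last minus first.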
Tau FP inhib: qHTS for Inhibitors of Tau Fibril Formation, Fluorescence Polarization. Microtubule-associated protein tau (Homo sapiens), P10636. 0.39% of 280,000 active. Potency, µM (highest dose often 57.7 µM), without a hit: top-dose activity, negative = inhibition, actives largely listed as inhibitors. K18 P301L tau heparin fibrillization, Alexa594 FP, 6 h; note: nearly all actives have a fitted effect of over 55% in size
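Read-out: fluorescence polarization of Alexa 594-labeled tau (0.24 uM), 555 nm excitation, 632 nm emission. Mixtures held 15 uM unlabeled K18 P301L, compound and 20 uM heparin, pH 7 acetate buffer, incubated 6 hr at 37 C.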
Numbers without * were called inactive; [ ] = another dose, or the depositor's remark. A selection: hits, their analogues and other compounds. The true share with any hit is near 9.9%. Unless noted, calls come from the whole dose curve; as a rule, active = well fitted curve in the direction sought with a large enough effect; inconclusive = small, poorly fitted or top-dose-only effect, or another doubt; inactive = no such curve, though single readings can be large; an effect the other way counts as inactive or inconclusive. Unless noted, % is set by controls: 0 for no effect and ±100 for the full control effect; potency is the fitted concentration of half-maximal effect.

How did O=S(=O)(Nc1cc2nc3ccccc3nc2n1Cc1ccccc1)c1ccc(Cl)cc1 do in these assays?
JMJD2E inh: inconclusive; Tau fluor cs: 14.1µM*[quencher]; Tau ThT inhib: inconclusive; ALDH1A1 inh: inconclusive; HPGD block: -18.4%; Tau FP inhib: inconclusive

Results for COc1ccc(-c2nc3ccccc3c(=O)o2)cc1OC ?
JMJD2E inh: inconclusive; Tau fluor cs: -6.3%; Tau ThT inhib: -12.5%; ALDH1A1 inh: inconclusive; HPGD block: inconclusive; Tau FP inhib: -7.3%

What do the screens show for `O=C(C1CCC(CNc2c(N3CCCCC3)c(=O)c2=O)CC1)N1CCc2ccccc2C1` (stereo unspecified)?
JMJD2E inh: -1.3%; Tau fluor cs: 5.4%; Tau ThT inhib: 0.8%; ALDH1A1 inh: -2.0%; HPGD block: 0.562µM*; Tau FP inhib: 3.0%

Results for Cc1cc(O)c(C(=O)c2ccccc2C(=O)O)cc1C ?
JMJD2E inh: -43.0%; Tau fluor cs: -0.7%; Tau ThT inhib: 1.7%; ALDH1A1 inh: 17.8µM*; HPGD block: -12.7%; Tau FP inhib: -1.2%

What do the screens show for `CC(C)Oc1ccccc1C1C=C(C(=O)O)Nc2ncnn21` (stereo unspecified)?
Tau fluor cs: 3.8%; Tau ThT inhib: 3.3%; Tau FP inhib: 1.5%

How did Cc1ccccc1NC(=O)CN1C(=O)S/C(=C\c2ccc(-c3cc(C(=O)O)ccc3C)o2)C1=O do in these assays?
JMJD2E inh: 0.5%; Tau fluor cs: -4.4%; Tau ThT inhib: inconclusive; ALDH1A1 inh: 28.2µM*; Tau FP inhib: -5.4%

How did CC(C)C(=O)Nc1ccc2nc(SCCOc3ccccc3)sc2c1 do in these assays?
Tau fluor cs: -3.0%; Tau ThT inhib: 2.8%; Tau FP inhib: -3.0%

Results for CC(=O)c1cc(-c2ccccc2)n(CCC(=O)Nc2ccc(C(C)C)cc2)c1C ?
Tau fluor cs: -25.6%; Tau ThT inhib: -16.0%; Tau FP inhib: 4.4%

Results for Cc1cccc2nc(CSc3nc4cc([N+](=O)[O-])ccc4s3)cn12 ?
JMJD2E inh: -6.3%; Tau fluor cs: -8.8%; Tau ThT inhib: inconclusive; ALDH1A1 inh: -1.2%; HPGD block: -7.4%; Tau FP inhib: -4.0%

Results for Cc1ccc(NCCC(=O)c2ccc(Br)cc2)cc1 ?
JMJD2E inh: 7.9%; Tau fluor cs: 0.4%; Tau ThT inhib: inconclusive; ALDH1A1 inh: 0.794µM*; HPGD block: -7.0%; Tau FP inhib: 9.3%

What do the screens show for `Cc1cccc(-n2c3c(cc(-c4nc(-c5ccc(Cl)cc5)cs4)c2=O)C(=O)CC(C)(C)C3)c1`?
Tau fluor cs: -6.9%; Tau ThT inhib: 3.0%; Tau FP inhib: -11.3%

What do the screens show for `C=CCc1cccc(/C=N/NC(=O)CCC(=O)Nc2ccc(F)cc2)c1O`?
JMJD2E inh: 4.4%; Tau fluor cs: -18.1%; Tau ThT inhib: 6.5%; ALDH1A1 inh: 1.3%; HPGD block: -15.9%; Tau FP inhib: inconclusive

What do the screens show for `N=C1S/C(=C\c2ccco2)C(=O)N1c1ccc2c(c1)OCO2`?
JMJD2E inh: -4.4%; Tau fluor cs: inconclusive; Tau ThT inhib: 15.8µM*; ALDH1A1 inh: inconclusive; Tau FP inhib: -2.0%

How did COc1ccccc1CN1CCC2(CC1)CCN(C(=O)c1csnn1)CC2 do in these assays?
ALDH1A1 inh: -2.5%; HPGD block: -7.3%

Results for CCC(C(=O)Nc1cc(C(F)(F)F)ccc1Cl)n1nc(C)c2sc3ccccc3c2c1=O (stereo unspecified) ?
Tau fluor cs: -8.6%; Tau ThT inhib: inconclusive; Tau FP inhib: -11.2%

Results for CCc1nnc(NS(=O)(=O)c2ccc(N=Cc3c(C)[nH]n(-c4ccc(Cl)cc4)c3=O)cc2)s1 ?
JMJD2E inh: -16.9%; Tau fluor cs: -4.9%; Tau ThT inhib: -14.8%; ALDH1A1 inh: inconclusive; HPGD block: inconclusive; Tau FP inhib: 10.5%

How did O=C(Cn1cc(SCc2cccc(Cl)c2)c2ccccc21)N1CCOCC1 do in these assays?
JMJD2E inh: -2.8%; Tau fluor cs: inconclusive; Tau ThT inhib: inconclusive; ALDH1A1 inh: 7.51µM*; HPGD block: -27.6%; Tau FP inhib: 3.6%

Results for Cc1[nH]n(-c2ccccc2)c(=O)c1C=Nc1ccc(S(=O)(=O)Nc2nccs2)cc1 ?
JMJD2E inh: -0.4%; Tau fluor cs: -19.3%; Tau ThT inhib: inconclusive; ALDH1A1 inh: 12.6µM*; Tau FP inhib: -4.7%

How did O=C(c1cccc(C(F)(F)F)c1)C1CCCN(Cc2cccn2-c2ccccn2)C1 (stereo unspecified) do in these assays?
JMJD2E inh: 2.5%; Tau fluor cs: 0.0%; Tau ThT inhib: -0.9%; ALDH1A1 inh: 4.1%; Tau FP inhib: -2.3%

What do the screens show for `CCc1ccc(-n2c(=O)c3c(C)c(C(=O)N(C)C)sc3n(CC(=O)NCc3ccco3)c2=O)cc1`?
JMJD2E inh: 6.7%; Tau fluor cs: -3.7%; Tau ThT inhib: -3.6%; ALDH1A1 inh: 9.7%; HPGD block: -13.5%; Tau FP inhib: 5.8%

What do the screens show for `CC1=C(C(=O)Nc2ccccc2C(F)(F)F)C(c2ccc(C)s2)NC(=S)N1` (stereo unspecified)?
JMJD2E inh: -5.5%; Tau fluor cs: -3.0%; Tau ThT inhib: -5.9%; ALDH1A1 inh: 0.631µM*; Tau FP inhib: 6.0%

Results for O=C1NN(c2ccccc2)C(=O)/C1=C/c1ccc(Sc2cccc3ccccc23)o1 ?
JMJD2E inh: -3.9%; Tau fluor cs: 14.1µM*[quencher]; Tau ThT inhib: 12.6µM*; ALDH1A1 inh: -5.4%; HPGD block: 17.8µM*; Tau FP inhib: inconclusive

How did CCOc1ccc(/C=C2\SC(=S)N(CCC(=O)O)C2=O)cc1 do in these assays?
JMJD2E inh: 5.1%; Tau fluor cs: -1.0%; Tau ThT inhib: inconclusive; Tau FP inhib: 2.7%

Results for CCOc1cc(C(=S)N2CCOCC2)ccc1OS(=O)(=O)c1ccc(NC(C)=O)cc1 ?
JMJD2E inh: -0.9%; Tau fluor cs: -15.1%; Tau ThT inhib: -5.9%; ALDH1A1 inh: 6.0%; HPGD block: -20.2%; Tau FP inhib: -7.9%

How did COC(=O)C1=C(C(=O)OC)SC2(S1)C(C(=O)OC)=C(C(=O)OC)SC1=C2c2cc(C)cc(C)c2NC1(C)C do in these assays?
JMJD2E inh: -0.7%; Tau fluor cs: inconclusive; Tau ThT inhib: 14.1µM*; ALDH1A1 inh: 5.7%; HPGD block: -9.0%; Tau FP inhib: inconclusive

What do the screens show for `COc1ccc(-c2[nH]ncc2-c2cscn2)c(O)c1`?
JMJD2E inh: 7.9%; Tau fluor cs: -1.0%; Tau ThT inhib: -4.5%; ALDH1A1 inh: 4.7%; Tau FP inhib: 0.1%
